# Screening data from PubChem BioAssay.
# ARNT TACC3 PPI – disruptors of ARNT/TACC3 protein interaction, primary screen, biochemical, AlphaScreen, single concentration. inhibition, % at 9.99 µM. 390,000 tested, 0.66% active. AlphaScreen His-ARNT PAS-B/GST-TACC3 binding, luminescence; TACC3 fragment carries E629A point mutation. Transforming acidic coiled-coil-containing protein 3 (Homo sapiens), Q9Y6A5;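 active means mean inhibition of replicates at least 50% and at least half of replicates each reaching 50%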;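 further: 0% = complete ARNT plus TACC3 wells and 100% = ARNT alone without TACC3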
# HGIII-sPLA2 inh – human group III sPLA2 inhibitors, primary screen, biochemical, QFRET, BODIPY PC-A2 liposome substrate | QFRET BODIPY PC-A2 liposome hydrolysis, fluorescence | inhibition, % at 12.2 µM | 370,000 tested, 0.56% active | Group 3 secretory phospholipase A2 (Homo sapiens), Q9NZ20 | AID 743126, 2013;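 active means inhibition above mean plus 3 SD of compounds lying within the high and low control bounds, cut at about 19% in these data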;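 further: 0% = median of test compound wells and 100% = no enzyme DMSO wells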
# Target sequence (Q9NZ20 whole entry, looked up): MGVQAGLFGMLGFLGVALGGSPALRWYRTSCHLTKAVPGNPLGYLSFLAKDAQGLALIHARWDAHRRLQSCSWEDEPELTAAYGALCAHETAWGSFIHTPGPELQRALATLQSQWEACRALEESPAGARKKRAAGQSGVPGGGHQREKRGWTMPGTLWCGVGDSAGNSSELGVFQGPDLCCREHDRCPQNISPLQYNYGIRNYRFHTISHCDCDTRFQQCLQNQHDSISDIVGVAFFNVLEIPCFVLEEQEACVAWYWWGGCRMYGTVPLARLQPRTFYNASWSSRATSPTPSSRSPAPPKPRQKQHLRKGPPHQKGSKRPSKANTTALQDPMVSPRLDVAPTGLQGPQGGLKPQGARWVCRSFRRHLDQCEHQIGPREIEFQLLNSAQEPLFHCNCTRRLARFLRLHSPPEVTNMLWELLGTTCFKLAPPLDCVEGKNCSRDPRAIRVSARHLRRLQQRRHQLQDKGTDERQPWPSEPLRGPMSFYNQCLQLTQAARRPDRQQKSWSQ
# AI-2 QS modul – Vibrio harveyi AI-2 quorum sensing modulators, primary screen, JMH597 strain, luminescence/OD600 ratio; Vibrio harveyi JMH597 AI-2 luminescence/OD600 ratio, 9 h; hits give low values; strain lacks LuxN and CqsS sensors; 0 = neutral-control median; activity change, % at 7.5 µM; 300,000 tested, 0.4% active; AID 2094, 2009; in the data active means activity change below about -75%, passing the limit was not always enough;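 further: luminescence divided by OD600 gain over 9 h not by final OD600 alone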
# Rin1-Abl PPI inh – inhibitors of Rin1-Abl protein binding, primary screen, biochemical, TR-FRET. Tyrosine-protein kinase ABL1 (Homo sapiens) + Ras and Rab interactor 1 (Homo sapiens), …. 360,000 tested, 0.4% active. inhibition, % at 7.35 µM. AID 588664, 2011; in the data active means inhibition above about 5%, passing the limit was not always enough
# ARNT Alpha ctr-1 – AlphaScreen signal interference compounds, dose response, artefact control for ARNT-TACC3 interaction inhibitor project, biochemical, luminescence, cherry-pick. shares compounds with ARNT TACC3 PPI. His-ARNT PASB-GST AlphaScreen artifact counter-screen. AC50, µM (series often up to 68 µM), without a hit: top-dose activity change, negative = signal decrease. 1,200 tested, 50% active. AID 651705, 2012;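 active means every separate test run was called active for a drop in luminescence, with AC50 within twice the top valid dose, actives reach about 71 µM in these data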
# ARNT Alpha ctr-2 – AlphaScreen signal interference by compounds, dose response, artefact control for ARNT/TACC3 disruptor project, biochemical, dual-tagged ARNT, dry powder | shares compounds with ARNT TACC3 PPI | Dual-tagged His-ARNT PASB-GST AlphaScreen artifact counter-screen | AC50, µM | 45 tested, 70% active;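 active means luminescence drop, with half-maximal potency fitted within twice the sample's top valid dose, cut at about 70 µM in these data; inactive means the rest, including signal moving the wrong way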
# Numbers without * were called inactive; i = inactive; · = not tested or not shown; + = active, no number; [ ] = another dose, or the depositor's remark. The list is not random: actives were taken first. Their share in the collection is about 1.5%.
SMILES,ARNT TACC3 PPI,HGIII-sPLA2 inh,AI-2 QS modul,Rin1-Abl PPI inh,ARNT Alpha ctr-1,others
O=C(NC1CCc2ccccc2C1)c1cc(-c2ccccc2)on1 (stereo not drawn),·,·,·,·,-2%[38 µM],
CC(C)NC(=O)Nc1ccc2c(c1)CC(=O)N([C@H](C)CO)C[C@H](C)[C@H](CN(C)S(=O)(=O)c1cccs1)O2,108*,·,·,·,-10%[38 µM],
C[C@H]1CN([C@@H](C)CO)C(=O)Cc2cc(NC(=O)Cc3ccccc3)ccc2O[C@@H]1CN(C)Cc1ccncc1,11,·,·,·,·,
CN1C(=O)c2cc(NC(=O)Cc3ccccc3)ccc2OC[C@H]2O[C@H](CC(=O)NC3CCC3)CC[C@@H]21,-6,·,·,·,·,
CCC(C)Sc1nnc(CSc2nc(C)cc(C)n2)n1C (stereo not drawn),-2,-5,12,2,·,
CCOc1ccc(NC(=O)CC(NCc2ccccn2)C(=O)O)cc1 (stereo not drawn),65*,0,19,4,6.1µM*,
O=C(Nc1ccc(Cl)c(Cl)c1)N1CCCCCC1,-6,8,20,-1,·,
O=C(NNC(=S)NC(=O)c1ccc(F)cc1)c1cccnc1,6,4,23,0,·,
CO[C@@H]1CN(C)C(=O)c2cc(NC(=O)c3ccccc3)ccc2OC[C@@H](C)N(C(=O)C2CC2)C[C@H]1C,12*,·,·,·,2%[38 µM],
COc1ccc(OC)c(-n2nnnc2SCC(=O)Nc2ccccc2OC)c1,+,-12,7,-1,-15%,
CCSc1nnc(NC(=O)C2CCCCC2C(=O)O)s1 (stereo not drawn),+,2,28,0,0%,
CC1=C(C(=O)OC(C)C)C(c2coc3ccccc3c2=O)C2=C(CCCC2=O)N1 (stereo not drawn),5,-1,26,-2,·,
Cc1ccc2cc(C3C(C#N)=C(N)Oc4c3ccc3cccnc43)c(=O)[nH]c2c1 (stereo not drawn),52*,·,18,4,52µM*,
C/C(CC(=O)Nc1ccc(F)cc1)=N\NC(=O)c1ccccn1,22*,-11,14,-7,-7%,
O=C(NNc1ccccn1)C(=O)NNS(=O)(=O)c1ccc(Cl)cc1,58*,-2,-12,1,-6%,
O=C(CSc1cccc[n+]1[O-])Nc1cc([N+](=O)[O-])ccc1Cl,4,-2,17,1,·,
Cc1[nH]n2c(=O)c3c(nc2c1-c1ccccc1)CCC3,59*,3,15,1,-1%,
Cc1ccccc1Nc1nc(N)nc(CN(C)Cc2ccccc2Cl)n1,57*,-3,-2,1,-30%,
C[C@@H]1CN([C@H](C)CO)C(=O)Cc2cc(NC(=O)CCCCCC(=O)Nc3ccccc3N)ccc2O[C@H]1CN(C)C(=O)Nc1ccccc1,7,·,·,·,·,
COC(=O)c1sc(N)c(C(=O)OC)c1Cn1ncc(Cl)c(Cl)c1=O,52*,-3,21,0,-10%,
CC(Nc1nc(-c2ccccn2)nnc1-c1ccccc1)c1ccccc1 (stereo not drawn),·,·,·,·,2.3µM*,
C[C@H](CO)N1C[C@H](C)[C@H](CN(C)C(=O)NC2CCCCC2)Oc2ccc(NS(=O)(=O)c3cccs3)cc2CC1=O,59*,·,·,·,0%[42 µM],
COc1ccc(/C(C)=N\NC(=O)CSc2nnc(C)s2)cc1,39*,1,7,0,-10%,
C[C@@H]1CN([C@@H](C)CO)C(=O)c2cc(NC(=O)Nc3ccccc3)ccc2O[C@H]1CN(C)S(=O)(=O)c1ccc(Cl)cc1,5,·,·,·,·,
O=C(Nc1nccs1)c1cnccn1,51*,4,23,1,-5%,
SMILES,ARNT TACC3 PPI,HGIII-sPLA2 inh,AI-2 QS modul,Rin1-Abl PPI inh,ARNT Alpha ctr-1,others
Cn1c(-c2ccc(Cl)cc2)cnc1N,58*,12,43,-8,58µM*,
C[C@H](CO)N1C[C@H](C)[C@@H](CN(C)Cc2ccccn2)Oc2ncc(C#CC3(O)CCCC3)cc2C1=O,19*,·,·,·,-9%[38 µM],
COc1ccc(NC(=O)N(C)C[C@H]2Oc3ccc(NC(=O)Cn4cnnn4)cc3C(=O)N([C@H](C)CO)C[C@H]2C)cc1,-1,·,·,·,·,
Cc1ccc(NC(=O)c2cnn(-c3ccccc3)c2C)cc1,1,-7,10,-1,·,
O=C(Nc1nc(-c2ccncc2)cs1)c1ccco1,7,4,14,-3,·,ARNT Alpha ctr-2=i
O=C(C[C@@H]1CC[C@@H]2[C@H](COC[C@@H](O)CN2Cc2ccccc2F)O1)N[C@H]1CCN(Cc2ccccc2)C1,0,·,·,·,·,
CCOCCCNC(=S)N(Cc1ccccc1)Cc1nc2ccccc2c(=O)[nH]1,-8,-12,29,-1,·,
O=C(N/N=C/c1cccc2nccnc12)c1ccccc1O,59*,4,87,-3,30µM*,
CC1CCN(S(=O)(=O)c2ccc(C(=O)Nc3nnc(C4=COCCO4)o3)cc2)CC1,62*,-10,35,-1,-25%,ARNT Alpha ctr-2=>136
O=S(=O)(c1cccc(-c2n[nH]c(=S)n2-c2cccc(C(F)(F)F)c2)c1)N1CCOCC1,1,16,·,0,·,
COc1cccc(C(c2c(C)[nH]n(-c3ccccc3)c2=O)c2c(C)[nH]n(-c3ccccc3)c2=O)c1O,16,3,8,6,·,
CC1CCN(C(C(=O)NC2CCCCC2)c2cc3c(cc2[N+](=O)[O-])OCO3)CC1 (stereo not drawn),1,12,14,-1,·,
O=C(CCN1C(=O)c2cccnc2C1=O)NC1CCCCCC1,59*,-2,28,3,-13%,
C[C@@H]1CN([C@H](C)CO)C(=O)c2cc(NC(=O)C3CCCCC3)ccc2O[C@H]1CN(C)Cc1ccc(C(=O)O)cc1,4,·,·,·,·,
CCCCN(CC)S(=O)(=O)c1ccc(C(=O)Nc2nnc(COC)o2)cc1,29,·,29,-5,·,
O=C(N/N=C/C=C/c1ccco1)c1cnccn1,62*,0,8,3,-9%,
